KCNH2 WT inh – KCNH2 (human, wildtype) channel inhibition; hit rate 0.37% among 340,000; U2OS, BacMam KCNH2, thallium flux FluxOr; stronger effect = lower value; activity change, % at 1.84 µM;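 active = maximum activity change below -70%; inconclusive = maximum activity change between -70% and -50%; inactive = maximum activity change above -50%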
Target sequence (Q12809 whole entry, looked up): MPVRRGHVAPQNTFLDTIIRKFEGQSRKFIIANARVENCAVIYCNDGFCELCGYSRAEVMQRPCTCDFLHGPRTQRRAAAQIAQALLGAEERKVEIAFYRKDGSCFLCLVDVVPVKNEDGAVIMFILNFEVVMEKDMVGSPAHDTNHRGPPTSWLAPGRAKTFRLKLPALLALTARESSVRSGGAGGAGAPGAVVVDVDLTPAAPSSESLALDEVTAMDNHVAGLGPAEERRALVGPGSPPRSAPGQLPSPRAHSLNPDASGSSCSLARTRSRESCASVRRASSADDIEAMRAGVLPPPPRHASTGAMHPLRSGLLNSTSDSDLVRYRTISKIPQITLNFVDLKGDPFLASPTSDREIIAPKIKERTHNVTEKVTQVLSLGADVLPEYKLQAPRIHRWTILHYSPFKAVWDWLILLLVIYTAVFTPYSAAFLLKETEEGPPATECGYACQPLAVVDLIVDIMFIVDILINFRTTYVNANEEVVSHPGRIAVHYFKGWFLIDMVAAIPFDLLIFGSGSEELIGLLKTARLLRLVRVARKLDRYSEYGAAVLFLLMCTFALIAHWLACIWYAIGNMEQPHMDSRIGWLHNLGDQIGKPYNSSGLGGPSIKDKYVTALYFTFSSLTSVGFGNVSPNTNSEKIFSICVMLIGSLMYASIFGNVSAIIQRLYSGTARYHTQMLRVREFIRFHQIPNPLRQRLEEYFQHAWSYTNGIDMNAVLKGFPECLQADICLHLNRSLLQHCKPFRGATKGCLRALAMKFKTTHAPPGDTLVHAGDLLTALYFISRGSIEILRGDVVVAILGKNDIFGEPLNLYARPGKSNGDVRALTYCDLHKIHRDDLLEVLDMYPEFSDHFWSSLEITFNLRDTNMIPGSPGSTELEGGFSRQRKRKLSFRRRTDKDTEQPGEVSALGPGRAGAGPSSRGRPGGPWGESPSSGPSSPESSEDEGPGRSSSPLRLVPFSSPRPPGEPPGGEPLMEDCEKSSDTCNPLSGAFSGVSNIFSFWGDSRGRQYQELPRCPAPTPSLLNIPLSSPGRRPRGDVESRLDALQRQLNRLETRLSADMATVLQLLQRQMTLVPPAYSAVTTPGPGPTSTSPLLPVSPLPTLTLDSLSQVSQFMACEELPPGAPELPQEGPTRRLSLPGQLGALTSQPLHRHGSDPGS
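U2OS cells were transduced with wild-type KCNH2 virus (2.03 x 10^8 / mL) for 4 h at room temperature, then cultured overnight at 37 C. Thallium flux was read with FluxOr dye. Rate constants were normalized to DMSO controls.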
GLS inhibitor – glutaminase GLS (human) inhibition; O94925; GLS enzymatic activity, qHTS titration; AID 624170; hit rate 0.21% among 410,000; Potency, µM (highest dose often 45.5 µM), actives largely listed as inhibitors
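Two-point fluorescence kinetic (t0, 30 min RT) for hKGA; glutamate detected via glutamate oxidase–HRP–Amplex Red. Substrate: 1 mM L-glutamine solution; buffer 45 mM KH2PO4, pH 8.2.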
GLP1R ag – activates the human GLP-1 receptor; Potency, µM (doses to about 45.6 µM), most hits filed as activators; hit rate 0.007% among 380,000; AID 624172; P43220; HEK293 GLP-1R CRE-luciferase, luminescence, 4-6 h; cells express a hypersensitive GLP-1R form
KCNH2 3.1 inh – KCNH2 3.1 (human) potassium channel inhibition | U2OS KCNH2 3.1, thallium flux FluxOr; stronger effect = lower value | activity change, % (tested at about 1.8 µM) | hit rate 0.95% among 340,000 | AID 720553;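 active = maximum activity change below -70%; inconclusive = maximum activity change from -70% to -50%; inactive = maximum activity change above -50%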;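 note: thallium influx rate constant from kinetic fluorescence after stimulation buffer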
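We transduce U2OS cells with the mutant 3.1 virus, culture them overnight, load FluxOr with Red40 quencher for 45 min, then add stimulation buffer and read kinetically for 2 min to derive a normalized rate constant.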
GLP1R cytotox – cytotoxicity counter-screen for GLP-1 receptor inverse agonists; HEK293 cAMP-luciferase reporter cells, luminescence, 24 h; Potency, µM (doses to about 38.3 µM), most hits filed as inhibitors; hit rate 0.13% among 410,000;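 note: loss of luciferase light is scored as toxicity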
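A 23 nL compound transfer followed 12 hours of cell culture at 37 deg C; exposure then lasted 24 hr. Luciferase assay detection reagent was dispensed and plates read for luminescence after a 12 min room-temperature wait.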
GLP-1R inv ag – inverse agonists of human GLP-1 receptor. HEK293 GLP-1R CRE-luciferase, luminescence, 24 h; GLP-1R form is constitutively active. hit rate 1.6% among 410,000. Potency, µM (top dose mostly 38.3 µM), actives largely listed as inhibitors; note: nearly all actives have a fitted effect of over 55% in size
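Inverse agonists were sought by their lowering of basal cAMP reporter luciferase output in HEK293 cells stably carrying constitutively active human GLP-1R, after 24 h compound treatment.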
Of the large screens only hits and unclear results are named; the others gave an inactive call; ! = not active in a repeat. Shown are actives, neighbours in structure and some others; about 2.8% of the full set was active somewhere. Unless noted, calls come from the whole dose curve; as a rule, active = well fitted curve in the direction sought with a large enough effect; inconclusive = small, poorly fitted or top-dose-only effect, or another doubt; inactive = no such curve, though single readings can be large; an effect the other way counts as inactive or inconclusive.

CCOC(=O)/C(=C\c1ccc(OC(F)F)cc1)C1=Nn2c(nnc2-c2ccc(Cl)cc2)SC1	KCNH2 WT inh -78, KCNH2 3.1 inh -70, GLP-1R inv ag inconclusive
Cc1ccccc1NC(=O)c1cn(-c2ccccc2)nc1-c1ccccc1	GLP-1R inv ag 10µM
CCCOC(=O)c1ccc(Oc2c(-c3ccc(OCC)cc3O)n[nH]c2C)cc1	GLP1R cytotox inconclusive, GLP-1R inv ag inconclusive
CCN(Cc1ccc(OC)c(F)c1)C(=O)C1CCCO1 (centres undefined)	none
O=C(Nc1ccccc1Sc1ccccc1)c1ccccc1	GLP-1R inv ag 11µM
COc1ncnc2c1ncn2CCCN1CCN(c2ccccn2)CC1	none
CCc1ccc(N2NC(=O)/C(=C/C=C/c3ccco3)C2=O)cc1	none
COc1ccc(NC(=O)CSc2ccc3c4c(cccc24)C(=O)c2ccccc2-3)cc1	none
C=CCN(c1ccccc1)S(=O)(=O)c1cccc(C(=O)NCc2ccco2)c1	KCNH2 WT inh -241, KCNH2 3.1 inh -173, GLP-1R inv ag inconclusive
CC(=O)Nc1ccc(-c2ccnc3c2CC(C(=O)NCc2cccc(Cl)c2)O3)cc1 (centres undefined)	GLP1R ag inconclusive, GLP1R cytotox inconclusive, GLP-1R inv ag 3.5µM (no result: KCNH2 WT inh, KCNH2 3.1 inh)
CC1=C/C(=C\c2ccc(Br)o2)C(=O)O1	GLS inhibitor 11µM
Cc1cc(C)c2oc(C(=O)N3CCN(Cc4ccccc4)CC3)cc(=O)c2c1	none
Cc1cc(C(=O)NCCC(c2ccccc2)c2ccccc2)c(C)o1	GLP-1R inv ag 8.9µM
O=C(COc1ccc(/C=N/NS(=O)(=O)c2ccccc2)cc1)N1CCOCC1	none
COc1cc(N)c(Cl)cc1C(=O)N[C@H]1CCN(CCCOc2ccc(F)cc2)C[C@H]1OC	KCNH2 WT inh -70.1, KCNH2 3.1 inh -84.2
COC(=O)CSc1nc(Cc2ccccc2)nc2ccccc12	none (no result: KCNH2 WT inh)
CCOC(=O)c1ccc(NC(=S)Nc2cccc(C)n2)cc1	GLP1R cytotox 1.3µM
O=C(NCc1ccc(Cl)cc1)C1CCN(c2nnc(N3CCCC3=O)s2)CC1	none
O=C(CCN1C(=O)/C(=C/c2ccccc2)SC1=S)NCCc1ccc(O)cc1	GLP1R cytotox inconclusive, GLP-1R inv ag 5µM
CCOC(=O)/C(=N\Nc1ccc(Br)cc1)N1CCN(c2ccccc2OC)CC1	GLP1R cytotox inconclusive, GLP-1R inv ag 2.24µM
O=C(NCCCc1ccccc1)c1cccc([N+](=O)[O-])c1	none
COc1cc(CN2CCC(n3nccc3NC(=O)CCCc3ccccc3)CC2)ccc1F	KCNH2 3.1 inh -96
CC1=C(C(=O)Nc2ccccc2C)C(c2cccnc2)n2nc(SCc3ccccc3)nc2N1 (centres undefined)	none (no result: KCNH2 WT inh, GLP1R ag, KCNH2 3.1 inh)
COc1ccc(F)cc1C(=O)C1CCCN(Cc2cccn2-c2ccccn2)C1 (centres undefined)	KCNH2 WT inh -70.9, KCNH2 3.1 inh -85.9, GLP1R cytotox inconclusive, GLP-1R inv ag inconclusive
Cc1ccc(NC(=O)c2ccc3nsnc3c2)c(Cl)c1	none
CSc1nc2cc(Oc3cccc(Cl)c3Cl)c(Cl)cc2[nH]1	GLP-1R inv ag 11µM
Clc1ccc(SCCCCN2CCOCC2)cc1	none
CCCCC(O)(c1ccccc1)C(CN1CCOCC1)c1ccccc1 (centres undefined)	GLP-1R inv ag 10µM
CCCCOC(=O)C1=C(C)NC(=O)NC1c1cccc([N+](=O)[O-])c1 (centres undefined)	none
COC(=O)C(c1ccccc1)C(CC(=O)c1ccccc1)c1ccccc1 (centres undefined)	none
Cc1cc(C)cc(NC(=O)Nc2ccc(-n3ccc(C(F)(F)F)n3)cc2)c1	GLP1R cytotox inconclusive, GLP-1R inv ag 2.2µM
Cc1cccc(N/C=C/c2onc(C)c2[N+](=O)[O-])c1	none
O=C(CCCc1ccccc1)c1ccccc1	none
CC(C)CC1=NN(C(=O)c2ccncc2)C(O)(C(F)(F)F)C1 (centres undefined)	GLS inhibitor inconclusive, GLP-1R inv ag 1.1µM
CCCCNC(=O)CN1C(=O)c2cccnc2Sc2ccccc21	none (no result: KCNH2 WT inh, GLP1R ag, KCNH2 3.1 inh)
Cc1oc(-c2ccccc2Cl)nc1CS(=O)(=O)CC(=O)NC(C)CCc1ccccc1 (centres undefined)	GLP-1R inv ag 10µM (no result: KCNH2 WT inh, KCNH2 3.1 inh)
O=[N+]([O-])c1ccc(Cl)c(NC(=S)N2CCCC2)c1	none
COc1cccc(C(c2ccccc2)N2C3CCC2CN(S(=O)(=O)c2ccc(F)cc2)CC3)c1 (centres undefined)	GLP-1R inv ag 3.5µM
O=C1NC[C@@H](CCCCN2C[C@H](Cc3ccc(O)cc3)N(Cc3ccccc3)C(=O)C2=O)N(CCc2ccc(O)cc2)C1=O	none (no result: KCNH2 WT inh, KCNH2 3.1 inh)
Cc1c(C(=O)N2c3ccccc3Sc3ccccc32)cccc1[N+](=O)[O-]	GLP1R cytotox inconclusive, GLP-1R inv ag 1.8µM
O=C(NCc1ccccc1Cl)c1cnc2sc(N3CCOCC3)nn2c1=O	none (no result: KCNH2 WT inh, GLP1R ag, KCNH2 3.1 inh)
O=C(OCc1csc(-c2ccccc2)n1)c1ccc(O)cc1	KCNH2 3.1 inh -80
Cc1ccc(-c2csc(N3CCN(CCCn4c(-c5ccncc5)nc5ccccc54)CC3)n2)cc1	GLP-1R inv ag inconclusive
O=C(NCc1ccc(Cl)cc1Cl)C1CCN(S(=O)(=O)c2ccc3c(c2)OCCCO3)CC1	GLP-1R inv ag 7.94µM
CC1=C(C(=O)Nc2cccnc2)C(c2ccc(Cl)cc2)n2nc(SCc3ccccc3)nc2N1 (centres undefined)	none (no result: KCNH2 WT inh, KCNH2 3.1 inh)
Oc1ccc(Nc2nc(N3CCCC3)c3ccccc3n2)cc1	KCNH2 3.1 inh -87, GLP-1R inv ag inconclusive
Cc1ccc(-c2nnn(CC(=O)N(Cc3ccccc3)C(C(=O)NC(C)(C)C)c3ccncc3)n2)o1 (centres undefined)	none
CCOc1ccccc1NC(=O)Nc1nnc(N(C)Cc2ccccc2)s1	none (no result: KCNH2 WT inh, GLP1R ag, KCNH2 3.1 inh)
CCC1=NN(C(=O)c2ccccc2O)C(O)(c2ccccc2)C1 (centres undefined)	GLP-1R inv ag inconclusive
O=C(CNC(=S)N(CCCN1CCOCC1)Cc1cccs1)NCc1ccccc1Cl	KCNH2 WT inh -113, KCNH2 3.1 inh -123
CCCOc1ccc(N2C(=O)CC(N3CCN(c4ccc([N+](=O)[O-])cc4)CC3)C2=O)cc1 (centres undefined)	KCNH2 3.1 inh inconclusive, GLP-1R inv ag inconclusive
CN(C)CCNC(=O)c1cc2sc3ccccc3c2s1	GLP1R cytotox inconclusive, GLP-1R inv ag 3.2µM
CCN1CSC(=S)N(Cc2ccccc2)C1	GLP1R cytotox inconclusive, GLP-1R inv ag inconclusive
Cc1ccccc1C(=O)N1CCN(C(c2ccccc2)c2ccccc2)CC1	GLP-1R inv ag 8.9µM

High-throughput results from PubChem BioAssay.
